# Test system: PPARg:RXRa 270nM:90nM, anti-RXR (NR concentration 270 nM, RXRa partner concentration 90 nM)
# Test: PBM binding z-score (relative to random genomic background probes); higher = stronger binding; sequences stand for … in GC…GCGATTGACAGCGTAGAATGAAGG
# Outline: (§1)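 The probes on custom Agilent 4×180K protein-binding microarrays were double-stranded, with 34-nt variable regions bearing direct-repeat seeds, single-nucleotide variants, half-site ablations and random human genomic background sequences. Incubation lasted 1 h with ligand-free nuclear receptor dimers in PBS pH 7.4, 2% milk, 0.02% Triton X-100, 1 mM DTT, 0.2 mg/mL BSA and 0.4 mg/ml salmon testes DNA. Antibodies against each partner (one per run) detected bound dimers, and fluorescence scans were regression-normalized. Binding z-scores take the random background probes as reference.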
row,Sequence,PBM binding z-score
1,CCTAGTTGGTCAGCAGGTCACACACCGGATATGA,2.51
2,TGAAGGAGGTTAAAGATCAGGGAACGTGGCGTCG,5.81
3,GCTAGCAGGCCAATTGGGTCACTCAATGACGGGC,1.14
4,TCAGACTGGTGAAGGTAACTCAGGTACGCAGTCG,1.29
5,CAGCCTAGGTCACGGCCAGTATAGGAGGAACGTT,4.44
6,CTCGAAAGGTCGTGCTCAGGTGAGTAAACCAAAC,4.18
7,GCTTGAAGATCAAGGTTAAGAAAGACTAAGCTAA,0.707
8,CCTAGCAGGCCGGGGTCACTCAAGCATTTCGCTT,3.86
9,CAGCCTAGGTCAGGGCCACTATAGGAGGAACGTT,1.27
10,CCGACTGGAGCAAAGGTTACCATACTCAGTACGA,8.31
11,TGAATGAGGTTATAAGATCTGGGAACGTTGCAAA,1.83
12,GATACAGGGTCAGCTAGAGGCCAGGGTATGGAAA,3.44
13,ACACACAGGTGATGAAGGTAACTCAGGCTATCAT,0.223
14,AGCTCTAGGTAAAGATAGTTCAGTGAATGCAAAT,0.135
15,CCTACTGGGCCAAAAAGGTCAATGATGCCGATAA,3.84
16,GCTCGGACGACAAGGTCAGAGCTTTGTCCGTAGA,0.343
17,GGAACGAGGGCAAAGTTGATAGCTTCTGTCGACG,6.83
18,ATATGTGGGTTACATCCGGGTCATTCAGGCTATG,4.48
19,CGAACTAGGTCATTGACAGGACTGTGAATAGTAA,6.1
20,TGAATGAGGTTATAAGATTAGGGAACGTTGCAAA,1.55

row,Sequence,PBM binding z-score
1,GCTAGTTGCTCAGTAAAAGGTCACACACCGGTCG,3.52
2,TTACCAAGGTGAGCTGAGGTCGTTAATCCAACTC,0.655
3,ACAGACAGGTGAGTGAAGGTAACTCATCTGGACG,0.0954
4,GCGACTGGGGCATCAGCAGGTTATCATAACTTAA,0.916
5,ACTATTAGTTGACTTAGGGTAACCGATACGACGC,0.758
6,TCTCGGAGGACAGGAAGGTCAGAGCTTTCCAGAG,1.49
7,CTGCCTAGGTCAGGGCCAGTATAGGAGGAACGTT,0.916
8,TGAATGAGGTTATAAAATCAGGGAACGTTGCAAA,1.19
9,ACAGACAGGTGATGAAGGTGACTCAGGCTATCAT,0.457
10,CGACCAAGGTCATAGGAGGTCAGTGAAGACAGAT,5.91
11,GTTACAGGGTCAGCTAGAGGCCAGAGTATGGAAA,3.64
12,CCTTACGGGTCACTGACAGGTTATACCATTTGGA,4.39
13,ATCTCTAGGTAAAGTTCAGTGAGAGATCGATAGA,3.95
14,ATCTCTAGGTAACAAATTCAGTGAAAGAGAGGAC,0.598
15,CGTCCAAGGTCAAGGTCAGTGTAAGAGACTCGAA,6.02
16,CGTACAAGGTCAGAGAGGTCAGTGAATGCCGAGT,4.98
17,ACTTACGGGTAAACGAGGTTATAGCACGCGTATA,0.752
18,GCTGCTAGGTCAGGTGGGTCAGCTAACGGGTACG,1.61
19,CCTACTGTGCCACGAAAGGTCATTGATTCAGTGA,4.36
20,CCTGCTAGGTCAATGGTCAGCAAAAGCAGCTCGC,5.15

# Test system: PPARg:RXRa 30nM:10nM, anti-RXR (NR concentration 30 nM, RXRa partner concentration 10 nM)
# Test: as above
# Outline: as §1
row,Sequence,PBM binding z-score
1,CCTAGTTGGTCAGCAGGTCACACACCGGATATGA,0.854
2,TGAAGGAGGTTAAAGATCAGGGAACGTGGCGTCG,4.55
3,GCTAGCAGGCCAATTGGGTCACTCAATGACGGGC,-0.473
4,TCAGACTGGTGAAGGTAACTCAGGTACGCAGTCG,2.82
5,CAGCCTAGGTCACGGCCAGTATAGGAGGAACGTT,1.29
6,CTCGAAAGGTCGTGCTCAGGTGAGTAAACCAAAC,0.732
7,GCTTGAAGATCAAGGTTAAGAAAGACTAAGCTAA,0.116
8,CCTAGCAGGCCGGGGTCACTCAAGCATTTCGCTT,0.906
9,CAGCCTAGGTCAGGGCCACTATAGGAGGAACGTT,-0.111
10,CCGACTGGAGCAAAGGTTACCATACTCAGTACGA,8.2
11,TGAATGAGGTTATAAGATCTGGGAACGTTGCAAA,0.892
12,GATACAGGGTCAGCTAGAGGCCAGGGTATGGAAA,0.426
13,ACACACAGGTGATGAAGGTAACTCAGGCTATCAT,0.238
14,AGCTCTAGGTAAAGATAGTTCAGTGAATGCAAAT,-0.22
15,CCTACTGGGCCAAAAAGGTCAATGATGCCGATAA,1.55
16,GCTCGGACGACAAGGTCAGAGCTTTGTCCGTAGA,-0.807
17,GGAACGAGGGCAAAGTTGATAGCTTCTGTCGACG,5.74
18,ATATGTGGGTTACATCCGGGTCATTCAGGCTATG,2.02
19,CGAACTAGGTCATTGACAGGACTGTGAATAGTAA,4.05
20,TGAATGAGGTTATAAGATTAGGGAACGTTGCAAA,1.09

row,Sequence,PBM binding z-score
1,GCTAGTTGCTCAGTAAAAGGTCACACACCGGTCG,1.06
2,TTACCAAGGTGAGCTGAGGTCGTTAATCCAACTC,0.0433
3,ACAGACAGGTGAGTGAAGGTAACTCATCTGGACG,0.12
4,GCGACTGGGGCATCAGCAGGTTATCATAACTTAA,-0.378
5,ACTATTAGTTGACTTAGGGTAACCGATACGACGC,0.442
6,TCTCGGAGGACAGGAAGGTCAGAGCTTTCCAGAG,2.39
7,CTGCCTAGGTCAGGGCCAGTATAGGAGGAACGTT,-0.35
8,TGAATGAGGTTATAAAATCAGGGAACGTTGCAAA,0.684
9,ACAGACAGGTGATGAAGGTGACTCAGGCTATCAT,-0.1
10,CGACCAAGGTCATAGGAGGTCAGTGAAGACAGAT,2.45
11,GTTACAGGGTCAGCTAGAGGCCAGAGTATGGAAA,0.837
12,CCTTACGGGTCACTGACAGGTTATACCATTTGGA,1.45
13,ATCTCTAGGTAAAGTTCAGTGAGAGATCGATAGA,2.06
14,ATCTCTAGGTAACAAATTCAGTGAAAGAGAGGAC,0.83
15,CGTCCAAGGTCAAGGTCAGTGTAAGAGACTCGAA,2.39
16,CGTACAAGGTCAGAGAGGTCAGTGAATGCCGAGT,1.97
17,ACTTACGGGTAAACGAGGTTATAGCACGCGTATA,0.277
18,GCTGCTAGGTCAGGTGGGTCAGCTAACGGGTACG,-0.279
19,CCTACTGTGCCACGAAAGGTCATTGATTCAGTGA,2
20,CCTGCTAGGTCAATGGTCAGCAAAAGCAGCTCGC,2.5

# From the supplement of paper PMC6555819
